Assay [1] is described as follows: qHTS profiling of the MIPE4 collection as inhibitors of Plasmodium falciparum (DD2) proliferation (AID 743345). As to conditions: P. falciparum Dd2 in erythrocytes, SYBR Green DNA, 72 h; at 28.5 µM (top of the series) unless noted. An outline of the steps: (§1)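 Erythrocytes infected with P. falciparum (0.3% parasitemia, 2.5% hematocrit) incubated with compounds 72 h at 37 C, 5% CO2. Lysis with saponin/Triton buffer containing SYBR Green I, overnight at room temperature in the dark; DNA fluorescence (485/535 nm) normalised to 0.29 uM artemisinin and DMSO.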
For orientation: In qHTS, concentration-response curves come from the screen itself.

A short description of assay [2]: qHTS profiling of the MIPE4 collection as inhibitors of Plasmodium falciparum (DD2) proliferation (Rep 2) (AID 743346). Particulars: P. falciparum Dd2 in erythrocytes, SYBR Green DNA, 72 h; at 28.5 µM (top of the series) unless noted. The essentials: as §1
Assay [3] can be described thus: qHTS profiling of the MIPE4 collection as inhibitors of Plasmodium falciparum (HB3) proliferation (AID 743347).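 Also: plate controls were DMSO vehicle wells for no effect and artemisinin wells for full effect.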 As to conditions: P. falciparum HB3 in erythrocytes, SYBR Green DNA, 72 h; at 28.5 µM (top of the series) unless noted. The essentials:
as §1

Assay [4] is described as follows: High-throughput drug toxicity screening in the BPDCN cell line Gen2.2 (AID 1224824).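 Also: cells exposed to compounds for 48 h before reading.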 Particulars: Gen2.2 BPDCN cells; at 45.8 µM (top of the series) unless noted. An outline of the steps: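 Seed 500 exponentially growing Gen2.2 cells/well; add compounds by pin tool; incubate 48 h, 37 °C, 5% CO2; add CellTiter-Glo, 15 min RT; read luminescence. % activity vs DMSO (100%) and bortezomib (0%).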

The nature of assay [5]: High-throughput drug toxicity screening in the BPDCN cell line Cal-1 (AID 1224825). Particulars: Cal-1 BPDCN cell viability, qHTS; at 45.8 µM (top of the series) unless noted. The essentials:
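Exponentially growing Cal-1 cells, 500 per well in phenol red-free RPMI with 10% FBS, were exposed to compounds for 48 h at 37 °C, 5% CO2. Viability was read by CellTiter-Glo luminescence and normalised to DMSO (100%) and 9.2 uM bortezomib (0%).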

Assay [6] is described as follows: qHTS assay for measurement of the activity of small molecule inhibitors on Zika virus induced Caspase-3 activity in human iPSC derived neural progenitor cells (hNPCs) (AID 1224857; active = well fitted inhibition curve with a large enough effect; also: % of control where 0% means no effect; nearly all actives have a fitted effect of over 65% in size). An outline of the steps:
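Values are percent inhibition of virus-induced caspase-3/7 signal, scaled between uninfected cells and ZIKV-infected cells. Infection used 2 FFU/cell for 6 h after 1 h compound exposure.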

Assay [7] can be described thus: qHTS Screen of the MIPE 4.0 Collection Against Ewings Sarcoma (RDES) (AID 1259252; active = well fitted inhibition curve with a large enough effect; also: nearly all actives have a fitted effect of over 35% in size; also: potency is read from the fitted curve at half-maximal effect). The essentials: (§2)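 Here, cells in 5% FBS RPMI were exposed for two days (48 h) to compound dilutions added four hours after plating. ATP-based CellTiter-Glo luminescence measured viability, normalized to vehicle and no-cell blanks.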
Assay [8] is described as follows: qHTS Screen of the MIPE 4.0 Collection Against Ewings Sarcoma (TC71) (AID 1259253; active = well fitted inhibition curve with a large enough effect; also: nearly all actives have a fitted effect of over 40% in size; also: potency is read from the fitted curve at half-maximal effect). The essentials:
as §2

A short description of assay [9]: qHTS Screen of the MIPE 4.0 Collection Against Ewings Sarcoma (EW8) (AID 1259255; active = well fitted inhibition curve with a large enough effect; also: nearly all actives have a fitted effect of over 35% in size; also: potency is read from the fitted curve at half-maximal effect;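 as to viability: 100% = DMSO-treated cells and 0% = medium-only wells without cells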). The essentials:
as §2

A short description of assay [10]: qHTS assay for measurement of the activity of small molecule inhibitors on Zika virus induced Caspase-3 activity in human astrocytoma cells (AID 1224859; active = well fitted inhibition curve with a large enough effect;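 also: plate controls were ZIKV-infected untreated cells for no effect and uninfected cells for full effect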). The essentials:
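Compound added 1 h pre-infection; ZIKV 2 FFU/cell on SNB-19 cells, 6 h, 37 C/5% CO2. Caspase-Glo 3/7 luminescence; values as % inhibition of ZIKV-induced caspase activity.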

Results filed as inconclusive are left out. Active and inactive are the calls of the source. Unless noted, no rule for the calls is given here.

`COC(=O)[C@@H]1CC2=CC(=O)CC[C@]2(C)[C@@]23O[C@@H]2C[C@@]2(C)[C@H](CC[C@@]24CCC(=O)O4)[C@@H]13` gave a parasite growth remaining, % of DMSO control (lower = more inhibition) in assay [1] of 87.1%. The parasite growth, % of control (lower = inhibition) in [2] was 61.4%. In assay [3], the growth, % of control was 49.1%. Besides, the cell viability, % of control (lower = more cytotoxic) in [4] turned out to be 132%. Besides, the viability (% of control) in assay [5] is 108%. In addition, the Potency result in [6], in [7], in [8] and in assay [9] was “inactive” each time.
`CN(C)c1ccc(C(=O)NCCCCCCC(=O)NO)cc1` yielded a parasite growth remaining, % of DMSO control (lower = more inhibition) in assay [1] of 7.09%. Also, in assay [2], the parasite growth, % of control (lower = inhibition) came to 8.85%. The compound also gave a growth, % of control in assay [3] of 2.69%. Further, the cell viability, % of control (lower = more cytotoxic) in [4] was determined as 15.8%. Further, the viability (% of control) in assay [5] is 4.88%. The Potency result in assay [6] was “inactive”. The Potency in [7] was 662 nM (active); in [8], 590 nM (active); in assay [9], 526 nM (active).
The compound `CCN1CCN(C(=O)N[C@H](C(=O)N[C@@H]2C(=O)N3C(C(=O)O)=C(CSc4nnnn4C)CS[C@@H]23)c2ccc(O)cc2)C(=O)C1=O` displayed a parasite growth remaining, % of DMSO control (lower = more inhibition) in assay [1] of 95.9% [at 9.64 µM]. In [2], this compound gave a parasite growth, % of control (lower = inhibition) of 57.9% [at 9.64 µM]. The growth, % of control in [3] is 90.1% [at 9.64 µM]. In addition, the cell viability, % of control (lower = more cytotoxic) in assay [4] came to 149% [at 15.3 µM]. For the same compound, the viability (% of control) in [5] was 113% [at 15.3 µM]. Further, the Potency entry in assay [6], in assay [7], in [8] and in assay [9] was “inactive” each time.
`COC1=C2C[C@@H](C)C[C@H](OC)[C@@H](O)[C@@H](C)C=C(C)[C@H](OC(N)=O)[C@@H](OC)C=CC=C(C)C(=O)NC(=CC1=O)C2=O`: in [1], the parasite growth remaining, % of DMSO control (lower = more inhibition) amounted to 5.64%. In addition, in assay [2], the parasite growth, % of control (lower = inhibition) was 11.9%. The growth, % of control in assay [3] came to 3.98%. Further, the cell viability, % of control (lower = more cytotoxic) in assay [4] was 3.44%. Besides, the viability (% of control) in assay [5] is 4.06%. In addition, the Potency entry in assay [6] is “inactive”. Besides, the Potency in assay [7] is 590 nM (active); in assay [8], 590 nM (active); in assay [9], 372 nM (active).
Consider `CC(C)(N)c1ccc(-c2nc3ccccc3nc2-c2ccccc2)cc1`, for which the parasite growth remaining, % of DMSO control (lower = more inhibition) in [1] stood at 18.1%. In addition, the parasite growth, % of control (lower = inhibition) in assay [2] came to 26.5%. In [3], this compound came in with a growth, % of control of 18.5%. Also, the cell viability, % of control (lower = more cytotoxic) in [4] amounted to 8.3%. In assay [5], the viability (% of control) was found to be 4.03%. Besides, the Potency result in assay [6] and in assay [10] was “inactive” in each case. The Potency in [8] is 26400 nM (active); in [9], 20900 nM (active).
Compound `CN1[C@H]2CC(OC(=O)[C@@H](CO)c3ccccc3)C[C@H]1[C@H]1O[C@H]12` (stereo partly specified) gave a growth, % of control in [3] of 107%. In addition, the cell viability, % of control (lower = more cytotoxic) in assay [4] was determined as 189% [at 23.2 µM]. The viability (% of control) in assay [5] came out at 107% [at 23.2 µM]. Moreover, the Potency result in assay [6], in assay [7], in [8] and in assay [9] was “inactive” each time.
In assay [1], `CN(C)CC(=O)N1CCC(c2ccc(NC(=O)c3ncc(C#N)[nH]3)c(C3=CCCCC3)c2)CC1` gave a parasite growth remaining, % of DMSO control (lower = more inhibition) of 16.6%. The same compound displayed a parasite growth, % of control (lower = inhibition) in [2] of 12.3%. In addition, the growth, % of control in assay [3] was 9.47%. In assay [4], the cell viability, % of control (lower = more cytotoxic) was found to be 168%. In [5], the viability (% of control) worked out at 28.6%. For the same compound, in assay [6], the Potency result is “inactive”. In addition, the figures for the Potency in assay [7], in assay [8] and in [9] were 13200 nM (active), 16600 nM (active) and 18700 nM (active), respectively.

(Values after PubChem BioAssay (NCATS).)
